According to PubChem BioAssay:
Unmarked numbers belong to inactive results. How the calls were made is not given here.

Experiment: fluorescence interference in NS3h assay format, artefact control for HCV NS3 helicase inhibitor project, biochemical, NIH Clinical Collection (AID 743272);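 further: HCV NS3 helicase with a Cy5 labelled single stranded DNA probe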
Conditions: fluorescence interference counterscreen, active compounds read low

## CC#C[C@]1(O)CC[C@H]2[C@@H]3CCC4=CC(=O)CCC4=C3[C@@H](c3ccc(N(C)C)cc3)C[C@@]21C
  fluorescence ratio: 0.97
